Results as given in article PMC5540273 (PLoS ONE, 2017).

Legend:
Conditions in all cases: concentration: 1 μM, replicates: in singlicate; n = 1
[1] = test system: PRKCH
[2] = test system: PRKCI
[3] = test system: PRKCQ
[4] = test system: PRKD1
[5] = test system: PRKD2
[6] = test system: PRKD3
[7] = test system: PRKG1
[8] = test system: PRKG2
[9] = test system: T1, PRKR
T1 construct: gene EIF2AK2

[10] = test system: PRKX
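Also: KINOMEscan kinase panel screen.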

SMILES | %Inh [1] [%] | %Inh [2] [%] | %Inh [3] [%] | %Inh [4] [%] | %Inh [5] [%] | %Inh [6] [%] | %Inh [7] [%] | %Inh [8] [%] | %Inh [9] [%] | %Inh [10] [%]
Nc1ncnc2occ(-c3ccc4c(c3)CCN4C(=O)Cc3cc(F)ccc3F)c12 [GSK2645446] | 0 | 23 | 0 | 0 | 0 | 0 | 7 | 17 | 3 | 0
Cl.Cl.Cl.N#Cc1ccc(CCNc2nccc(-c3cccc(CN4CCNCC4)c3)n2)cc1 [GSK2137462] | 25 | 21 | 5 | 1 | 13 | 0 | 0 | 4 | 0 | 4
CCn1c(-c2ccccc2)nc2cnccc21 [SB-733416] | 3 | 8 | 44 | 0 | 1 | 0 | 0 | 0 | 0 | 5
Cc1cccc2c(-c3ccncn3)c(-c3ccc(F)cc3)nn12 [GW515532] | 33 | 26 | 9 | 3 | 0 | 32 | 8 | 0 | 0 | 5
Cc1cnc(N)c(/C=C/c2cncc(C(=O)NCCc3ccc(Cl)cc3Cl)c2)c1.Cl [GSK190937] | 31 | 23 | 0 | 0 | 5 | 0 | 10 | 16 | 0 | 19
COC(=O)C(Cc1ccccc1)NC(=O)NC1CCN(c2ccnc(Nc3ccc(F)cc3)n2)C1 (centres unmarked) [GSK1379714] | 10 | 22 | 0 | 0 | 0 | 100 | 0 | 8 | 6 | 0
O=C1NC(=O)C(c2ccc(Cl)cc2)=C1Nc1cccc(Cl)c1 [SB-317651] | 0 | 6 | 11 | 38 | 0 | 0 | 3 | 0 | 0 | 0
CS(=O)(=O)CCNCc1nc(-c2ccc3ncnc(Nc4ccc5c(cnn5Cc5ccccc5)c4)c3c2)cs1.Cl.Cl [GW569716] | 11 | 23 | 0 | 4 | 0 | 0 | 0 | 0 | 0 | 0
COc1ccc(CSc2nnc(-c3ccc4ncsc4c3)o2)cc1C(F)(F)F | 0 | 0 | 10 | 17 | 7 | 11 | 0 | 0 | 3 | 0
COc1ccc(Nc2nccc(-c3ccc(NC(=O)c4cc5cc(F)ccc5[nH]4)cc3)n2)cc1 [GSK1229496] | 20 | 15 | 0 | 0 | 0 | 100 | 0 | 0 | 0 | 5
COc1cc2ncnc(Nc3cccc(Br)c3)c2cc1OC.Cl [GI230329] | 0 | 15 | 4 | 0 | 6 | 0 | 9 | 1 | 0 | 6
Cc1c(Cn2c3ccccc3n3c(=O)cc(N4CCOCC4)nc23)cccc1C(F)(F)F [GSK2306394] | 22 | 9 | 10 | 0 | 10 | 27 | 28 | 0 | 25 | 30
Cc1ccc(NC(=O)Nc2ccc(Cl)c(C(F)(F)F)c2)cc1-c1ccc(C(=O)Nc2ccncc2)cc1 [GSK1398470] | 23 | 0 | 23 | 0 | 17 | 13 | 0 | 39 | 0 | 0
COc1cccc(CNC(=O)NC2CCN(c3ccnc(Nc4ccc(F)cc4)n3)C2)c1 (centres unmarked) [GSK1379723] | 2 | 10 | 0 | 0 | 0 | 14 | 0 | 0 | 0 | 6
Cc1ccc(NC(=O)c2ccc(Cl)cc2)cc1-c1ccc(C(=O)Nc2ccncc2)cc1 [GSK1398467] | 5 | 5 | 0 | 0 | 0 | 9 | 0 | 0 | 4 | 23
CC(=O)c1c(C)c2cnc(Nc3ccn(C)n3)nc2n(C2CCCC2)c1=O | 0 | 0 | 0 | 0 | 0 | 0 | 0 | 0 | 0 | 0
COc1ccc(Nc2nccc(NCCNC(=O)Nc3cc(C)ccc3C)n2)cc1 [GSK1379899] | 41 | 22 | 0 | 0 | 0 | 11 | 18 | 0 | 0 | 5
